This note sets out measurements from PubChem BioAssay (NCATS).

Records with an inconclusive call do not appear. Unmarked numbers belong to inactive results. Calls come from the whole dose curve; as a rule, active = well fitted inhibition curve with a large enough effect; inconclusive = small, poorly fitted or top-dose-only effect; inactive = flat fitted curve, though single readings scatter.

Sequence of Luciferin 4-monooxygenase (Photinus pyralis) (P08659 whole entry, looked up): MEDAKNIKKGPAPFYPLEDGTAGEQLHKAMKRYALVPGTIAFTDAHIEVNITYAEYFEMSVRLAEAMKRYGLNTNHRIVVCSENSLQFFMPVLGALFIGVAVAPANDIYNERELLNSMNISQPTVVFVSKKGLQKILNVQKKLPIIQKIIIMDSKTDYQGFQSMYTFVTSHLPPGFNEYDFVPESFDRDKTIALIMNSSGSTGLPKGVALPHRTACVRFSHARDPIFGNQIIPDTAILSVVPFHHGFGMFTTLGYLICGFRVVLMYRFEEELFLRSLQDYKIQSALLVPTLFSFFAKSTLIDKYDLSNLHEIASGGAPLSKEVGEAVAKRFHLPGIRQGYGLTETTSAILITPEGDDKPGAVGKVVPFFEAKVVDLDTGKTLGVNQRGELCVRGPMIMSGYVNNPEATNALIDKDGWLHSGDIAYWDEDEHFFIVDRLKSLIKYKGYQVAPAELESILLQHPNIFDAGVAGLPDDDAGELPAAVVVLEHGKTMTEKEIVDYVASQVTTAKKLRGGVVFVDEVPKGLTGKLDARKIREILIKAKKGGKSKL

This assay deals with Luciferin 4-monooxygenase (Photinus pyralis) (UniProt P08659). Put plainly: Biochemical firefly luciferase enzyme assay for NPC (AID 624030).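 Note: purified P. pyralis luciferase at 10 nM with luciferin and ATP substrate; 0% = DMSO and -100% = full luciferase inhibition by PTC124 control; nearly all actives have a fitted effect of over 70% in size.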 As to conditions: purified P. pyralis luciferase, luminescence, 5 min; series mostly up to 58.6 µM; activity change, negative = inhibition: at the top concentration. A digest of the protocol:
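Counter-screen for direct inhibition of the luciferase enzyme by approved-drug library compounds, run at 10 nM enzyme in 50 mM Tris acetate (final). Luminescence was read within 5 min of enzyme-buffer addition and normalized to PTC124 versus DMSO (0%).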
Consider `CCNC(C)Cc1ccc2c(c1)OCO2` (stereo unspecified), for which the “activity change, negative = inhibition” value was 2.81% [at 123 µM].

Regarding `COc1cc(CCN)c(OC)cc1Br`, the “activity change, negative = inhibition” value is -0.0378% [at 123 µM].

Turning to `CN1[C@@H]2CC[C@H]1CC(OC(=O)C(CO)c1ccccc1)C2` (stereo partly specified), the “activity change, negative = inhibition” value is 0.913%.

As for `CCC(=O)O[C@@](Cc1ccccc1)(c1ccccc1)[C@H](C)CN(C)C`, the “activity change, negative = inhibition” value was 5.92% [at 123 µM].

As for `C[C@]12CCC(=O)C=C1CC[C@H]1C2CC[C@@]2(C)[C@@H]1CC[C@]2(C)O` (stereo partly specified), the “activity change, negative = inhibition” value was -4.89%.

Consider `CCC(=O)OC1[C@@H](N2CCCCC2)C[C@H]2[C@@H]3CC[C@H]4C[C@H](OC(C)=O)[C@@H](N5CCCCC5)C[C@]4(C)[C@H]3CC[C@]12C` (stereo partly specified), for which the “activity change, negative = inhibition” value is 3.93%.

As for `CC(C)[C@@]1(NC(=O)[C@H]2C[C@H]3c4cccc5[nH]cc(c45)C[C@@H]3N(C)C2)O[C@]2(O)[C@H]3CCCN3C(=O)CN2C1=O` (tested in a mixture with another compound), the “activity change, negative = inhibition” value was -1.72%.

As for `CC[C@H](OC(C)=O)C(C[C@H](C)NC)(c1ccccc1)c1ccccc1`, the “activity change, negative = inhibition” value is 3.4% [at 123 µM].

Take `C[C@]12CCC3C(CCC4=CC(=O)CC[C@@H]43)C1CCC2O` (stereo partly specified): the “activity change, negative = inhibition” value was 0.957%.

With `CC1[C@H]2Cc3ccc(O)cc3[C@]1(C)CCN2CCc1ccccc1` (stereo partly specified), the “activity change, negative = inhibition” value was 7.17% [at 123 µM].

With `CC(C)CC1C(=O)N2CCCC2C2(O)OC(NC(=O)C3CC4c5cccc6[nH]cc(c56)CC4N(C)C3)(C(C)C)C(=O)N12` (stereo unspecified), the “activity change, negative = inhibition” value was -1.5%.

As for `CN1CC[C@]23c4c5ccc(O)c4OC2C(O)CCC3[C@H]1C5` (stereo partly specified), the “activity change, negative = inhibition” value is -0.535% [at 123 µM].

Consider `C[C@H]1[C@@H]2Cc3ccc(O)cc3[C@]1(C)CCN2C`, for which the “activity change, negative = inhibition” value was 3.11% [at 288 µM].

Take `COc1ccc2c3c1OC1C(O)C=CC4[C@@H](C2)N(C)CC[C@]314` (stereo partly specified): the “activity change, negative = inhibition” value was -3.07% [at 123 µM].

`C[C@]12CCC3[C@@H](CCC4=CC(=O)CC[C@@]43C)C1CCC2OC(=O)CCc1ccccc1` (stereo partly specified): the “activity change, negative = inhibition” value was -2.57% [at 123 µM].

For the compound `CN[C@H]1C[C@@H](N)[C@H](O)[C@@H](O[C@@H]2O[C@H](CO)[C@H](O)[C@@H]3O[C@]4(O[C@@H]23)O[C@H]([C@@H](N)CO)[C@H](O)[C@@H](O)[C@H]4O)[C@@H]1O`, the “activity change, negative = inhibition” value is 5.77%.
